Measured values reported in PubChem BioAssay.
Activity calls are given as the source filed them.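 The calls were made as follows, unless noted: active = viability at or below 30% in both replicate assays; inconclusive = viability at or below 30% in just one of the two assays; inactive = the rest.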

Tests used:
[1] = SK-BR-3 cell growth inhibitors, pilot screen, 24 h, human (AID 572;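 active = viability at or below 10% of carrier control in both of two separate runs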;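 also: compound exposure lasted between 18 and 24 h rather than exactly 24 h; 100% = carrier-treated control wells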); conditions: SK-BR-3 viability, CellTiter-Glo luminescence, at 10 µM, stronger effect = lower value
[2] = HUVEC growth inhibition – cell-based, human, primary screen (AID 575); conditions: HUVEC proliferation, CellTiter-Glo luminescence, 72 h; at 10 µM; stronger effect = lower value;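 also: 100% = median of untreated cell wells with 0.1% DMSO on each plate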
[3] = reversal of MRP1-mediated doxorubicin resistance, pilot screen, H69AR cells, doxorubicin co-treatment (AID 601;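 active = viability loss from added drug above about 55%, and viability with drug at most 40%, in both replicates, limit read from the data, passing the limit was not always enough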); conditions: CellTiter-Glo, 72 h, at 10 µM; for differential viability (reversal): stronger effect = higher value
[4] = 384-well plate pilot, post-Golgi transport modulator project, inhibition of yeast transport mutant growth (AID 636; in the data active = inhibition above about 31%); conditions: absorbance 615 nm, about 18 h, stronger effect = higher value
[5] = growth suppression of yeast trafficking mutant, preliminary HTS, modulators of trafficking downstream of Golgi apparatus project, 1536-format plate, OD 615 nm (AID 637; in the data active = inhibition above about 30%); conditions: yeast transport mutant growth, absorbance 615 nm, 18 h; stronger effect = higher value
[6] = H69AR cells + 2 uM doxorubicin, measured here: viability with 2 uM doxorubicin, stronger effect = lower value
[7] = H69AR cells, compound alone cytotoxicity

**Q.** Which viability [1] does the source give for O=C(Cn1c(=O)oc2ccccc21)Nc1ccc(S(=O)(=O)N2CCCCC2)cc1 here?
**A.** 106% (inactive)

**Q.** What about the viability [2] of the same compound?
**A.** 89.2% (inactive)

**Q.** And the differential viability (reversal) ([3]; H69AR cells + 2 uM doxorubicin)?
**A.** 5.17% (inactive)

**Q.** What about the viability [3, 6] of the same compound?
**A.** 59.9%

**Q.** What about the viability [3, 7] of the same compound?
**A.** 65.1%

**Q.** What about the inhibition [4] of the same compound?
**A.** 1.92% (inactive)

**Q.** What about the inhibition [5] of the same compound?
**A.** -2.58% (inactive)

**Q.** Which viability [1] does the source give for CC1Cc2ccccc2N1CC(=O)NC(=O)NCc1ccco1 (configuration not stated) here?
**A.** 85% (inactive)

**Q.** What about the viability [2] of the same compound?
**A.** 89.6% (inactive)

**Q.** What about the differential viability (reversal) ([3]; H69AR cells + 2 uM doxorubicin) of the same compound?
**A.** -30.2% (inactive)

**Q.** And the viability [3, 6]?
**A.** 70.1%

**Q.** And the viability [3, 7]?
**A.** 39.9%

**Q.** What about the inhibition [4] of the same compound?
**A.** -0.27% (inactive)

**Q.** And the inhibition [5]?
**A.** 2.36% (inactive)

**Q.** Which viability [1] does the source give for CC(C)(C)OC(=O)N1CC=C2C(C#N)=C(N)C(C#N)(C#N)C(c3cccs3)C2C1 (configuration not stated) here?
**A.** 65% (inactive)

**Q.** What about the viability [2] of the same compound?
**A.** 53.9% (inactive)

**Q.** What about the differential viability (reversal) ([3]; H69AR cells + 2 uM doxorubicin) of the same compound?
**A.** -5.04% (inactive)

**Q.** And the viability [3, 6]?
**A.** 57.8%

**Q.** And the viability [3, 7]?
**A.** 52.8%

**Q.** And the inhibition [4]?
**A.** -1.92% (inactive)

**Q.** And the inhibition [5]?
**A.** -0.16% (inactive)

**Q.** With CCOC(=O)N1CCC(NC(=O)c2ccc3c(c2)sc2nc(-c4cccc(OC)c4)cn23)CC1 as the compound, how does the viability [1] read?
**A.** 80% (inactive)

**Q.** What about the viability [2] of the same compound?
**A.** 52% (inactive)

**Q.** What about the differential viability (reversal) ([3]; H69AR cells + 2 uM doxorubicin) of the same compound?
**A.** 8.43% (inactive)

**Q.** And the viability [3, 6]?
**A.** 41.5%

**Q.** And the viability [3, 7]?
**A.** 49.9%

**Q.** What about the inhibition [4] of the same compound?
**A.** -1.95% (inactive)

**Q.** What about the inhibition [5] of the same compound?
**A.** -0.98% (inactive)

**Q.** Which viability [1] does the source give for CCOC(=O)N1CCC(=C2c3ccc(Cl)cc3CCc3cccnc32)CC1 here?
**A.** 116% (inactive)

**Q.** What about the viability [2] of the same compound?
**A.** 52.7% (inactive)

**Q.** What about the inhibition [4] of the same compound?
**A.** 1.95% (inactive)

**Q.** What about the inhibition [5] of the same compound?
**A.** 12.2% (inactive)

**Q.** Which viability [1] does the source give for C=CCOc1ccc(CN(C)CC(=O)N(CC(C)C)c2c(N)n(CC(C)C)c(=O)[nH]c2=O)cc1 here?
**A.** 99% (inactive)

**Q.** And the viability [2]?
**A.** 99.6% (inactive)

**Q.** What about the inhibition [4] of the same compound?
**A.** -6.16% (inactive)

**Q.** And the inhibition [5]?
**A.** 2% (inactive)

**Q.** Which results are given for COc1ccccc1NC(=O)C1=C(C)NC(SCC(=O)c2ccc(C)cc2)=C(C#N)C1c1ccco1 (configuration not stated)?
**A.** viability [1]: 81% (inactive); viability [2]: 72.5% (inactive); differential viability (reversal) ([3]; H69AR cells + 2 uM doxorubicin): 0.78% (inactive); viability [3, 6]: 16.8%; viability [3, 7]: 17.6%; inhibition [4]: 1.1% (inactive); inhibition [5]: -3.64% (inactive)

**Q.** For CCCOc1ccc2nc(NC(=O)OC)[nH]c2c1, which viability [1] is on record?
**A.** 95% (inactive)

**Q.** And the viability [2]?
**A.** 37.3% (inactive)

**Q.** What about the differential viability (reversal) ([3]; H69AR cells + 2 uM doxorubicin) of the same compound?
**A.** -30.4% (inactive)

**Q.** What about the viability [3, 6] of the same compound?
**A.** 57.3%

**Q.** What about the viability [3, 7] of the same compound?
**A.** 26.9%

**Q.** And the inhibition [4]?
**A.** -0.52% (inactive)

**Q.** What about the inhibition [5] of the same compound?
**A.** -1.5% (inactive)

**Q.** Which results are given for COc1ccc2cc(C(c3nnnn3C(C)(C)C)N3CCc4ccccc4C3)c(=O)[nH]c2c1 (configuration not stated)?
**A.** viability [1]: 81% (inactive); viability [2]: 48.3% (inactive); differential viability (reversal) ([3]; H69AR cells + 2 uM doxorubicin): 26% (inactive); viability [3, 6]: 23.1%; viability [3, 7]: 49.1%; inhibition [4]: -5.33% (inactive); inhibition [5]: -2.36% (inactive)

**Q.** Which results are given for CCCc1[nH]nc2c1C(c1cn[nH]c1-c1ccc(F)cc1)C(C#N)=C(N)O2 (configuration not stated)?
**A.** viability [1]: 98.5% (inactive); viability [2]: 48.3% (inactive); differential viability (reversal) ([3]; H69AR cells + 2 uM doxorubicin): -8.32% (inactive); viability [3, 6]: 53.7%; viability [3, 7]: 45.4%; inhibition [4]: -2.21% (inactive); inhibition [5]: 2.95% (inactive)

**Q.** Which viability [1] does the source give for COc1cc(/C=C/C(=O)CC(=O)/C=C/c2ccc(O)c(OC)c2)ccc1O here?
**A.** 116% (inactive)

**Q.** What about the viability [2] of the same compound?
**A.** 56.8% (inactive)

**Q.** What about the differential viability (reversal) ([3]; H69AR cells + 2 uM doxorubicin) of the same compound?
**A.** 1.03% (inactive)

**Q.** What about the viability [3, 6] of the same compound?
**A.** 2.06%

**Q.** And the viability [3, 7]?
**A.** 3.09%

**Q.** And the inhibition [4]?
**A.** -2.34% (inactive)

**Q.** And the inhibition [5]?
**A.** 3.5% (inactive)

**Q.** Which viability [1] does the source give for N=c1c(C(=O)NCc2ccccc2)cc2c(=O)n3ccccc3nc2n1Cc1ccco1 here?
**A.** 93% (inactive)

**Q.** What about the viability [2] of the same compound?
**A.** 79.2% (inactive)

**Q.** And the differential viability (reversal) ([3]; H69AR cells + 2 uM doxorubicin)?
**A.** -13.5% (inactive)

**Q.** What about the viability [3, 6] of the same compound?
**A.** 65.5%

**Q.** And the viability [3, 7]?
**A.** 52.1%

**Q.** What about the inhibition [4] of the same compound?
**A.** -4.25% (inactive)

**Q.** And the inhibition [5]?
**A.** 0.32% (inactive)

**Q.** For CN(C)CCCN1c2ccccc2Sc2ccc(Cl)cc21, which viability [1] is on record?
**A.** 71% (inactive)

**Q.** And the viability [2]?
**A.** 2.62% (active)

**Q.** What about the differential viability (reversal) ([3]; H69AR cells + 2 uM doxorubicin) of the same compound?
**A.** -26.7% (inactive)

**Q.** What about the viability [3, 6] of the same compound?
**A.** 28.3%

**Q.** And the viability [3, 7]?
**A.** 1.67%

**Q.** What about the inhibition [4] of the same compound?
**A.** -0.91% (inactive)

**Q.** And the inhibition [5]?
**A.** 7.17% (inactive)

**Q.** Which results are given for CC(=O)[C@@]1(O)CC[C@H]2[C@@H]3C[C@H](C)C4=CC(=O)CC[C@]4(C)[C@H]3CC[C@@]21C?
**A.** viability [1]: 106% (inactive); viability [2]: 73.9% (inactive); differential viability (reversal) ([3]; H69AR cells + 2 uM doxorubicin): -15.6% (inactive); viability [3, 6]: 18%; viability [3, 7]: 2.32%; inhibition [4]: -1.43% (inactive); inhibition [5]: -2.67% (inactive)

**Q.** For Cc1cc(C(=O)COc2cccc3cccnc23)c(C)n1C, which viability [1] is on record?
**A.** 95% (inactive)

**Q.** And the viability [2]?
**A.** 80.9% (inactive)

**Q.** And the differential viability (reversal) ([3]; H69AR cells + 2 uM doxorubicin)?
**A.** -11.7% (inactive)

**Q.** And the viability [3, 6]?
**A.** 70.8%

**Q.** What about the viability [3, 7] of the same compound?
**A.** 59.1%

**Q.** And the inhibition [4]?
**A.** -2.67% (inactive)

**Q.** What about the inhibition [5] of the same compound?
**A.** -3.64% (inactive)

**Q.** What does the source list for O=S1(=O)Nc2c(ccc3cccnc23)-c2ccccc21?
**A.** viability [1]: 122% (inactive); viability [2]: 8.06% (active); differential viability (reversal) ([3]; H69AR cells + 2 uM doxorubicin): -6.77% (inactive); viability [3, 6]: 56%; viability [3, 7]: 49.2%; inhibition [4]: -7.5% (inactive); inhibition [5]: 9.84% (inactive)

**Q.** For COC1=CC(=O)CC(C)C12Oc1c(Cl)c(OC)cc(OC)c1C2=O (configuration not stated), which viability [1] is on record?
**A.** 100% (inactive)

**Q.** What about the viability [2] of the same compound?
**A.** 62.8% (inactive)

**Q.** What about the differential viability (reversal) ([3]; H69AR cells + 2 uM doxorubicin) of the same compound?
**A.** -31.8% (inactive)

**Q.** And the viability [3, 6]?
**A.** 50%

**Q.** And the viability [3, 7]?
**A.** 18.1%

**Q.** And the inhibition [4]?
**A.** -2.99% (inactive)

**Q.** And the inhibition [5]?
**A.** -5.67% (inactive)

**Q.** What does the source list for CC(=O)O[C@H]1C(=O)[C@]2(C)[C@H]([C@H](OC(=O)c3ccccc3)[C@]3(O)C[C@H](OC(=O)[C@H](O)[C@@H](NC(=O)c4ccccc4)c4ccccc4)C(C)=C1C3(C)C)[C@]1(OC(C)=O)CO[C@@H]1C[C@@H]2O?
**A.** viability [1]: 67% (inactive); viability [2]: 38.8% (inactive); differential viability (reversal) ([3]; H69AR cells + 2 uM doxorubicin): -69.2% (inactive); viability [3, 6]: 81.8%; viability [3, 7]: 12.6%; inhibition [4]: 0.52% (inactive); inhibition [5]: -0.67% (inactive)

**Q.** With O=C(Nc1ccccc1-c1nc2ccccc2o1)c1ccc2c(c1)OCCO2 as the compound, how does the viability [1] read?
**A.** 112% (inactive)

**Q.** What about the viability [2] of the same compound?
**A.** 66.7% (inactive)

**Q.** What about the differential viability (reversal) ([3]; H69AR cells + 2 uM doxorubicin) of the same compound?
**A.** -12.7% (inactive)

**Q.** And the viability [3, 6]?
**A.** 48.4%

**Q.** And the viability [3, 7]?
**A.** 35.7%

**Q.** And the inhibition [4]?
**A.** -3.64% (inactive)

**Q.** And the inhibition [5]?
**A.** -4.44% (inactive)
